119 compounds from PubChem BioAssay AID618 (Sanford-Burnham Center for Chemical Genomics, 2007) can be followed below.

Screen size: about 87,000 compounds; about 540 (0.62%) were called active. No rule for the calls is given here. Many of the other results were omitted from the sample, so actives are more common in it than they were. Measured potencies and affinities stand elsewhere.

The assay can be described thus: MT1-MMP gene expression reporter suppression – cell-based, luciferase reporter, luminescence (AID 618).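 Also: actives suppress MT1-MMP promoter-driven transcription so potencies describe inhibitors.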 Conditions: MT1-MMP promoter luciferase reporter cells.
Regarding `CCCCCC(=O)N(O)C1CC(=O)N(c2ccccc2)C1=O` (centres undefined), the result was inactive.
To `CCOc1ccc(-c2cc(CCCC(=O)Nc3cccc(OC)c3)no2)cc1` belongs “inactive”; to `COc1ccccc1-c1nnc(SCC(=O)O)n1C`, “inactive”; to `COCCn1c(SCC(=O)N2CCC(C)CC2)nc2ccccc2c1=O`, “inactive”.
To `Cc1csc(-c2coc3cc(O)cc(C)c3c2=O)n1` belongs “inactive”; to `CCC1Oc2ccccc2N(CC(=O)Nc2ccc(OC)cc2OC)C1=O` (centres undefined), “inactive”; to `CCc1nnc(NC(=O)CSc2nccn2-c2cccc(C)c2C)s1`, “inactive”.
To `Cc1cnc(NC(=O)c2cc3c(s2)CCCC3)s1` belongs “inactive”; to `C=CCn1c(SCc2c(C)noc2C)nc2ccccc2c1=O`, “active”.
Take `CCOc1nc(NC2CCCCC2)nc(NC(C)(C)C)n1`: the result was inactive.
As for `COCCn1c(CNc2ccc(F)cc2)nnc1SCC(=O)Nc1ccc(OC)cc1OC`, the entry is “inactive”; as for `CCn1c(C)nc2cc(-c3nnc(-c4c(-c5ccccc5)noc4C)o3)ccc21`, “inactive”; as for `CCCCCCCNC1=CC(=O)CC(c2ccco2)C1` (centres undefined), “inactive”.
Take `Clc1ccc(-c2nnc3n2CCCCC3)cc1`: the result was inactive.
As for `COc1ccc(-c2cc3nc(C)cc(C)n3n2)cc1`, the entry is “inactive”; as for `CCCCOC(=O)Nc1ccc(C(N)=O)cc1`, “inactive”.
To `Cc1cc(=O)n2nc(N3CCC(C(=O)NCc4cccnc4)CC3)sc2n1` belongs “inactive”; to `COC(=O)Cn1c(C)c(C#N)c2ccccc21`, “inactive”.
As for `Cc1cccc(NC(=S)NNC(=O)CCn2nc(C)c([N+](=O)[O-])c2C)c1`, the entry is “inactive”.
With `CN(C)c1ccc(N/C=C/C(=O)c2ccc(F)cc2)cc1`, the call was active.
To `Cc1ccc(S(=O)(=O)Nc2ccnc3ccccc23)cc1` belongs “inactive”; to `COc1ccc(C2=NN(CN3C(=O)C(=O)c4ccccc43)C(c3ccc(C)cc3)C2)cc1` (centres undefined), “inactive”; to `CCOC(=O)c1ccccc1NC(=O)CN(c1ccccc1C)S(C)(=O)=O`, “inactive”.
To `CCOc1ccc(Br)cc1S(=O)(=O)Nc1ccccc1N1CCOCC1` belongs “inactive”.
To `Nc1cc(=O)[nH]c(SCc2nc3ccccc3n2Cc2ccccc2)n1` belongs “inactive”; to `CCn1c(=O)c2c(nc3n2CC(C)CN3CCc2ccccc2)n(C)c1=O` (centres undefined), “inactive”; to `N#Cc1c(NC(=O)CSc2nc(N)cc(=O)[nH]2)sc2c1CCCCCC2`, “inactive”.
`COc1ccc(OC)c(NC(=O)C2CCCN2C(=O)OCc2ccccc2)c1` (centres undefined): the outcome was inactive.
As for `COc1ccc(S(=O)(=O)n2c(CCN3CCOCC3)nc3ccccc32)cc1`, the entry is “inactive”; as for `O=C(N1CCCC1)N1CCN(c2ncnc3c(-c4ccc(Cl)cc4)nsc23)CC1`, “inactive”; as for `CCc1nnc(NC(=O)CN2C(=O)c3ccccc3S2(=O)=O)s1`, “inactive”.
As for `O=C(COC(=O)c1cccs1)c1ccc2ccccc2c1`, the entry is “inactive”.
As for `CSC(=O)CC(=O)NC(=O)c1ccccc1`, the entry is “inactive”; as for `O=C(Nc1ccccc1C(=O)N1CCN(c2ccccc2)CC1)c1ccco1`, “inactive”; as for `CCOC(=O)c1cnn(CCOC(=O)Cc2cccs2)c1NC(=O)Cc1cccs1`, “inactive”.
For the compound `CC(=O)c1c(C)[nH]c(C(=O)Nc2ccc(C)cn2)c1C`, the result was active.
As for `Nn1c(COc2ccccc2)nnc1SCc1cc(=O)[nH]c2ccccc12`, the entry is “inactive”.
Regarding `Cc1ccc(-n2nc3c(c2NC(=O)c2c(-c4ccccc4Cl)noc2C)CS(=O)(=O)C3)c(C)c1`, the outcome was inactive.
To `CSc1nc2sc3c(c2c(=O)n1C)CCC(C)C3` (centres undefined) belongs “inactive”.
Turning to `Cn1c(=O)cc(SCC(=O)NCC2CCCO2)c2ccccc21` (centres undefined), the call was inactive.
As to `CCOC(=O)c1c(C)sc2c1N(C(=O)CN(CC)CC)c1cc(Cl)ccc1S2`, the outcome was inactive.
As for `O=C(NC1CC1)c1cc2c(s1)-c1ccccc1OC2`, the entry is “inactive”; as for `CC(=O)N(C(C)=O)C1=C(C#N)C2(CCCCC2)Cc2ccccc21`, “inactive”; as for `COc1cc(-c2nc3ccccc3s2)ccc1O`, “inactive”.
As for `O=C(Cn1nc(-c2ccccc2F)ccc1=O)NCc1ccc2c(c1)OCO2`, the entry is “inactive”; as for `O=C(Nc1ccccc1)NC1CC2CCC(C1)N2Cc1nnnn1Cc1ccc2c(c1)OCO2` (centres undefined), “inactive”; as for `C/C(N)=C(/C#N)C(=O)COC(=O)COc1ccc(Cl)cc1`, “inactive”.
As for `O=C(Nc1ccc(N2CCCC2)cc1)c1cccc(F)c1`, the entry is “active”.
As for `Cc1ccc(C)c(C(=O)CN2C(=O)c3ccccc3S2(=O)=O)c1`, the outcome was inactive.
In the case of `O=C(c1cc(-c2cccc(O)c2)on1)N1CCOCC1`, the call was inactive.
As for `CCOc1ccc(-c2nnc(NC3=NCCCCC3)o2)cc1`, the entry is “inactive”.
As for `CCc1cc(=O)oc2cc(OCC(=O)N3CCc4ccccc43)ccc12`, the entry is “inactive”; as for `O=C(CN1C(=O)C2C3C=CC(C3)C2C1=O)N1CCc2ccccc2C1` (centres undefined), “inactive”; as for `COc1ccc(CN2CC(C(=O)NCc3cccc(OC)c3)CC2=O)cc1` (centres undefined), “inactive”.
To `CCOC(=O)C1=C(C)N(Cc2ccccc2)C(=O)NC1c1ccc(OC)cc1` (centres undefined) belongs “inactive”; to `CCN1C(=O)C2C(c3ccccc3F)NC(Cc3ccc(O)cc3)(C(=O)OC)C2C1=O` (centres undefined), “inactive”; to `CCC1CCCCN1C(=O)CSc1nnc(-c2ccc3c(c2)OCCO3)o1` (centres undefined), “inactive”.
As for `Clc1cccc(-c2nc(-c3ccccn3)no2)c1`, the compound was classed as active.
To `CCOc1ccc(-c2nnc3n2N=C(c2ccc(OC)cc2)CS3)cc1` belongs “inactive”; to `COC(=O)c1[nH]c2cc(C)ccc2c1NC(=O)CN1CCCc2ccccc21`, “inactive”; to `COc1ccc(CCn2c(N3CCN(C)CC3)nc3c2c(=O)[nH]c(=O)n3C)cc1`, “inactive”.
To `Cc1c(C(=O)N2CCOCC2)sc2nc(-c3ccccc3)cn12` belongs “inactive”; to `COc1ccc(Nc2cc(C)nc3nc(C)nn23)cc1Cl`, “inactive”.
Consider `COc1nc(-c2ccc(C)cc2)ccc1-c1noc(-c2ccco2)n1`, for which the compound was called inactive.
As for `COc1cccc(NC(=O)C2C3C=CC4(O3)C2C(=O)N(C2CC2)C4C(=O)NC2CCCCC2C)c1` (centres undefined), the compound was classed as inactive.
To `N#Cc1ccc(C23CC4(C2)[C@H](CN(Cc2ccc(C(F)(F)F)cc2)[C@@H]4c2ccccc2)C3c2ccc(C(F)(F)F)cc2)cc1` (some centres undefined) belongs “inactive”; to `COc1cccc2c1C(=O)c1c(O)c3c(c(O)c1C2=O)C[C@@](O)(C(=O)CO)C[C@@H]3O[C@H]1C[C@H](N)[C@H](O)[C@H](C)O1`, “inactive”.
As for `CCSC1=C(C#N)C2(CCCCC2)C(C#N)C(=O)N1` (centres undefined), the entry is “inactive”; as for `Cc1noc(C)c1CSc1nc2ccccc2c(=O)n1-c1ccc(Cl)cc1`, “inactive”.
Turning to `N#CC1=C(N)Oc2cc(O)ccc2C1c1ccccc1` (centres undefined), the outcome was inactive.
As for `CC(C)CCn1c(N)c(S(=O)(=O)c2cccs2)c2nc3ccccc3nc21`, the entry is “active”; as for `CCN1CCN(CCNC(=O)CS(=O)(=O)Cc2nc(-c3ccc(C)cc3)oc2C)CC1`, “inactive”.
As for `CC(C)OC(=O)C(C)Oc1ccc(C(=O)NCCc2ccccc2)cc1` (centres undefined), the entry is “inactive”.
Consider `O=C(Nc1cccc(Cl)c1N1CCCC1)c1ccc(Br)o1`, for which the call was inactive.
To `COc1ccc(OC)c(Nc2nc(N)nc(-c3cc4ccccc4o3)n2)c1` belongs “inactive”; to `COc1ccc(-c2cc(C(F)(F)F)nc(S(C)(=O)=O)n2)cc1`, “inactive”.
To `Cc1cc(C)cc(C(=O)N2CC(=O)Nc3ccccc32)c1` belongs “active”; to `COc1ccccc1NC(=O)CSc1nnc(-c2ccco2)o1`, “inactive”.
As for `COC(=O)c1ccc(Cn2nc(C(F)(F)F)cc2C)cc1`, the entry is “inactive”; as for `CN(C)/C=N/c1c(C#N)nnn1Cc1ccccc1`, “inactive”.
On to `COc1ccc(C(=O)Nc2c(F)c(F)c(F)c(F)c2F)c(OC)c1`, for which the outcome was inactive.
To `CC(=O)N(CCc1ccccc1C)Cc1cc2cc3c(cc2[nH]c1=O)OCO3` belongs “inactive”; to `O=C(O)c1cc(/C=N\O)ccc1OCc1ccccc1`, “inactive”.
As for `COC(=O)CSc1cc(C(=O)c2nccn2C)c2ccccc2n1`, the entry is “inactive”; as for `O=C(Nc1ccccc1C(=O)OCn1nnc2ccccc2c1=O)c1ccco1`, “inactive”.
For `CC1=NC(=O)C(N=Nc2cccc(O)c2)N1c1ccccc1` (centres undefined), the result was inactive.
To `O=C(O)CCc1nn2cc(-c3ccccc3)nc2[nH]c1=O` belongs “inactive”; to `CCn1c(COc2cccc(C)c2)nnc1SCC(=O)Nc1cccc(C(=O)OC)c1`, “inactive”; to `Cc1nnc(SCc2cnc(-c3ccc(C(C)C)cc3)s2)n1C`, “active”.
To `Cc1cc(C(=O)CN2C(=O)c3ccccc3S2(=O)=O)c(C)n1-c1ccccc1` belongs “active”; to `COc1cc(C(=O)N/N=C\c2ccccc2)c([N+](=O)[O-])c(OC)c1OC`, “inactive”; to `CCCn1nnc(NC(=O)c2cccc(Cl)c2)n1`, “inactive”.
Turning to `Cc1c(C(=O)OCCOC(C)C)[nH]c2c1C(=O)CC(c1ccco1)C2` (centres undefined), the call was active.
As for `Cc1ccc(-c2cc(NC(=O)CCl)n(-c3ccccc3)n2)cc1`, the entry is “inactive”; as for `Cn1cnnc1SCC(=O)Nc1ccccc1`, “inactive”; as for `CCCCC(=O)Nc1ccc(C(=O)N2CCC(C(=O)OCC)CC2)cc1`, “inactive”.
To `CCn1nc(C)c(NC(=O)CCCSc2nc(-c3ccco3)cc(C(F)(F)F)n2)c1C` belongs “inactive”; to `CCOc1ccccc1NC(=O)C1CCCN(C(=O)NCc2ccccc2)C1` (centres undefined), “inactive”.
To `CCOC(=O)CNC(=O)c1cc(-c2ccc3c(c2)OCCO3)oc1C` belongs “inactive”.
In the case of `Cn1c(-c2ccccc2)cnc1SCC(N)=O`, the outcome was inactive.
As for `COCCn1c(C)cc(C(=O)COC(=O)c2n[nH]c3ccccc23)c1C`, the entry is “active”; as for `CCN1CCN(C(=O)c2ccc(Cl)c(S(=O)(=O)N3CCOCC3)c2)CC1`, “inactive”.
Consider `CC1=CC(=C2C(=O)c3ccccc3C2=O)C=C(C)O1`, for which the call was inactive.
With `CN(C)c1ccc(NC(=O)CN2CCC(C(=O)c3ccc(F)cc3)CC2)cc1`, the outcome was inactive.
As for `CCOC(=O)c1cc(C)sc1NC(=O)CCC(=O)O`, the entry is “inactive”; as for `Cc1ccc(-c2nc(-c3cccnc3)no2)cc1`, “inactive”.
As for `CC1(C)N(OCc2ccccc2)C(=O)C(=O)N(OCc2ccccc2)C1(C)C`, the entry is “inactive”; as for `COC(=O)c1ccccc1S(=O)(=O)Nc1ccc(OC)nc1`, “inactive”; as for `COc1ccc(-c2cn3ccc4ccccc4c3n2)cc1`, “inactive”.
On to `Cc1cc(NC(=O)CSc2nc3c(c(=O)n2CCc2ccccc2)SC(C)C3)no1` (centres undefined), for which the call was inactive.
As for `CC1=C(C(=O)OCc2ccccc2)C(c2ccc3ccccc3c2)NC(=O)N1CCCCCC(=O)O` (centres undefined), the entry is “inactive”; as for `Fc1ccc(-c2nnc(-c3ccc(Cl)cc3)o2)cc1`, “inactive”; as for `CCc1nnc(NC(=O)C2COc3ccccc3O2)s1` (centres undefined), “inactive”.
As for `O=C(O)CN1C(=O)Nc2ccc(Br)cc2C1c1ccccc1` (centres undefined), the entry is “inactive”; as for `COc1ccc(C2C(C#N)=C(N)Oc3n[nH]c(-c4ccccn4)c32)c(OC)c1OC` (centres undefined), “inactive”; as for `O=C1c2ccccc2C(=O)N1CCOCCN1C(=O)c2ccccc2C1=O`, “inactive”.
As for `CCCCCCc1ccc(-c2ncc(N)cn2)cc1`, the entry is “active”; as for `CCN(CCCNC(=O)CN1C(=O)COc2ccccc21)c1ccccc1`, “inactive”.
For `Cc1ccc(-c2csc(NC(=O)c3ccno3)n2)cc1`, the call was inactive.
